Assay: enhancers of glutamate uptake in motor neurons, MN-1 cell line (AID 1612);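 note: tested at 1 µM final; 0% = mean of DMSO vehicle wells on each plate; positive means more glutamate uptake than control and negative means less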
Details: MN-1 motor neuron cells, stronger effect = higher value
Work on C[C@@H]1CC[C@H]2[C@@H](C)C(=O)O[C@@H]3OC4(C)CC[C@@H]1[C@]32OO4 yielded a glutamate uptake change of 20.6%.
CCC(C)C(=O)O[C@H]1[C@H](O)C2C(CN3CC(C)CCC3[C@@]2(C)O)C2C[C@]34O[C@]5(O)C(OC(=O)C(C)(O)C(C)O)CC[C@@]3(C)C5C(OC(C)=O)[C@@H](OC(C)=O)C4[C@@]21O (stereo not given in full) showed a glutamate uptake change of 2.79%.
Compound CO[C@H]1[C@H](O)[C@H](O[C@H]2CC[C@]3(C)C4CC[C@]5(C)C(C6=CC(=O)OC6)CC[C@]5(O)C4CC[C@@H]3C2)O[C@@H](C)[C@@H]1O (stereo not given in full) has a glutamate uptake change of -17.6%.
Work on CC(=O)C1=C(O)C2C3c4c[nH]c5cccc(c45)CC3C(C)(C)N2C1=O (stereo not given) yielded a glutamate uptake change of 28.8%.
With C/C=C(\C)C(=O)O[C@H]1C[C@@H](OC(C)=O)[C@@]2(C(=O)OC)CO[C@@H]3C2[C@]12CO[C@](O)(C(=O)OC)[C@H]2[C@](C)(C12O[C@@]1(C)[C@H]1C[C@@H]2OC2OC=C[C@@]21O)[C@@H]3O (stereo not given in full) the glutamate uptake change was 12.4%.
Compound O=C1CC2OCC=C3CN4CC[C@]56c7ccccc7N1C5[C@H]2[C@H]3CC46 (stereo not given in full) has a glutamate uptake change of -17.6%.
Compound COc1ccc2c(c1)[C@]13CCCC[C@H]1[C@H](C2)N(C)CC3 has a glutamate uptake change of 6.18%.
Work on COc1ccc2c(c1OC)C(=O)O[C@H]2[C@H]1c2cc3c(cc2CCN1C)OCO3 yielded a glutamate uptake change of 13.5%.
With C[C@H]1O[C@@H](O[C@H]2[C@@H](O)C[C@H](O[C@H]3[C@@H](O)C[C@H](O[C@H]4CC[C@]5(C)C6CC[C@]7(C)[C@@H](C8=CC(=O)OC8)CC[C@]7(O)C6CC[C@@H]5C4)O[C@@H]3C)O[C@@H]2C)C[C@H](O)[C@@H]1O (stereo not given in full) the glutamate uptake change was 5.63%.
C=C1C2CC[C@H]3[C@]4(C)C[C@H](OC5OC(CO)C(OS(=O)(=O)O)C(OS(=O)(=O)O)C5OC(=O)CC(C)C)C[C@@H](C(=O)O)[C@H]4CC[C@]3(C2)[C@H]1O (stereo not given in full) gave a glutamate uptake change of 4.94%.

Reference: PubChem BioAssay
